A selection: hits, their analogues and other compounds. The true share with any hit is near 4.9%.
HSF1 activator = increases HSF-1 driven luciferase reporter signal. NIH3T3-HGL HSF-1 luciferase reporter, MG132, 8 h; 100% = twice DMSO control signal. activation, % at 9 µM. actives 1.7% (n = 300,000). AID 504408;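 active = mean replicate activation of at least 50% with a set share of replicates each reaching 50%; inconclusive = only one of those two conditions met; inactive = mean below 50% and too few replicates reaching it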;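 also: 0% = median of the neutral control wells and 100% = twice that signal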
HSP90 inh = blocks HSP90-mediated luciferase refolding in reticulocyte lysate | Rabbit reticulocyte lysate, luciferase refolding luminescence, 3 h | inhibition, % at 5.6 µM | actives 0.91% (n = 290,000) | AID 1789;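 active = inhibition above the screen-wide mean plus 3 SD, computed separately per campaign, cut at about 16% in these data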;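 also: 0% = DMSO wells and 100% = 60 µM geldanamycin wells; inhibitors lower the luminescence because luciferase stays unfolded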
MPTP inh = permeability transition pore inhibition. actives 1.4% (n = 360,000). isolated mouse mitochondria, Ca2+ swelling absorbance, 30 min. AID 602449. inhibition, % at 10 µM;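 active = inhibition of 50% or more, scaled per plate between neutral and stimulator controls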;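 also: 0% = DMSO wells given calcium and 100% = 1 mM EGTA wells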
dFosB activator = activators of mouse delta FosB homodimer; P13346; purified delta FosB, TAMRA-CDK5 oligo fluorescence polarization; percent of positive-control signal above neutral wells; activation, % at 25 µM; actives 0.99% (n = 340,000); AID 493131;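 active = mean activation above about 17%, with every replicate also reaching it, limit read from the data, passing the limit was not always enough; inconclusive = only one of the two conditions met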
Target sequence (P13346 whole entry, looked up): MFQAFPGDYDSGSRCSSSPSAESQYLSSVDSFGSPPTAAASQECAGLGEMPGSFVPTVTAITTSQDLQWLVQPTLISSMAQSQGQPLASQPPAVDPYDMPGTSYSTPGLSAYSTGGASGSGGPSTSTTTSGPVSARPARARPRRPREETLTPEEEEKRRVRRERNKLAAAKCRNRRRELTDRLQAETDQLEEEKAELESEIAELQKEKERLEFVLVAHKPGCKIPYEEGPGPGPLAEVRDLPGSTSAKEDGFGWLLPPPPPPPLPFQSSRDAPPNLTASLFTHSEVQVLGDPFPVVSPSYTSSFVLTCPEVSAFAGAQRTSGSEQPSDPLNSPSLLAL
Platelet DG rel = platelet dense granule release activity. human platelet-rich plasma, SFLLRN dense granule ATP release, luminescence. inhibition, %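 (compounds screened at 7.5 µM in platelet-rich plasma)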. actives 0.22% (n = 300,000). AID 1663;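 active = mean replicate score, as percent of positive control, at or above 50; inconclusive = mean below 50 but at least one replicate at or above 50; inactive = mean and every replicate below 50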
HSF1 inh = HSF1 inhibition; NIH3T3-HGL HSE-luciferase, MG132-induced, luminescence 8 h; stronger effect = lower value; activity change, negative = inhibition, % at 7.5 µM (by protocol); actives 0.77% (n = 300,000); AID 2098;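 active = more than half of replicate wells show activity change below -50%, luminescence cut by over half; inconclusive = some wells, but at most half, below -50%; inactive = no replicate well below -50%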;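 also: luciferase reports HSF-1 transcriptional activity via heat shock element; 0% = median of DMSO wells and -100% = zero luminescence signal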
Starred values were filed as active, the others as inactive; ? = inconclusive; / = no result shown.

SMILES | HSF1 activator | HSP90 inh | MPTP inh | dFosB activator | Platelet DG rel | HSF1 inh
CC1CCCC(C)N1C(=O)COc1ccc(F)cc1 (stereo not drawn) | -7 | 2 | 1 | 2 | 5 | -6
NNC(=O)c1ccc(O)cc1O | -91 | 1 | -2 | 8 | ? | -88*
Nc1ccc(C(=O)Nc2nc3ccccc3s2)cc1 | 57* | 5 | -1 | 2 | 5 | 33
COc1nnc(-c2ccc(C(=O)N3C[C@@H]4C[C@H](C3)c3cccc(=O)n3C4)cc2)c2ccccc12 | -69 | -1 | 2 | 2 | 1 | -58*
CCCCn1c(N)c(N(CCC(C)C)C(=O)C2CC(=O)N(c3ccc4c(c3)OCCO4)C2)c(=O)[nH]c1=O (stereo not drawn) | -4 | -5 | 1 | 0 | 2 | 2
CC1CCN(C(=O)CS(=O)(=O)Cc2ccccc2)CC1 | 4 | 0 | 0 | 2 | -2 | 1
Cc1cc(C)nc(NC(=S)NC(=O)c2ccccc2F)n1 | 8 | / | 2 | / | -7 | 4
O=C(Nc1ccc(F)c(Cl)c1)c1ccccc1 | / | / | -1 | 1 | / | /
O=C(C1Cc2ccccc2CN1C(=O)c1ccccc1)N1CCN(c2ccccc2)CC1 (stereo not drawn) | 7 | 2 | 2 | 4 | -9 | -2
COc1ccc(CCNc2c3ccccc3nc3ccccc23)cc1OC | 6 | 0 | 2 | 30* | -8 | -1
CC1=CC(C)C(/C=N/N=C(N)N)C(C)C1 (stereo not drawn) | -11 | 0 | -1 | -9 | 1 | -6
COc1cc(Cl)c(NC2=CC(=O)C(=O)c3ccccc32)c(OC)c1 | / | / | 4 | -6 | / | /
CCCCC(=O)Nc1cccc(NC(=O)c2cccc(Br)c2)c1 | -70 | -2 | 8 | -9 | 0 | -62*
c1ccc(C2Nc3ccccc3C3OCCCC23)cc1 (stereo not drawn) | 2 | 1 | 2 | -2 | 4 | 0
COc1cccc2cc(-c3ccccc3)c(=O)oc12 | 62* | -3 | 2 | -14 | 8 | 27
O=C(/C=C/c1ccc([N+](=O)[O-])s1)N1CCCCC1 | 61* | 1 | -2 | 0 | -1 | 46
O=C(NCc1cccs1)c1ccc([N+](=O)[O-])cc1Cl | -73 | 4 | 4 | 3 | 4 | -70*
Cc1ccc(C2=NN(S(C)(=O)=O)C(c3cccs3)C2)cc1 (stereo not drawn) | 42 | 0 | -8 | -2 | 12 | 11
COC(=O)c1ccccc1NC(=O)c1ccc(Cn2cc(Cl)cn2)o1 | -10 | -1 | -1 | -7 | 5 | -1
O=C(Nc1c(C(=O)c2ccccc2)oc2ccccc12)c1cc(-c2ccccc2O)n[nH]1 | 66* | -5 | 8 | 2 | 5 | 25
COc1cccc(-c2c(C(=O)N/N=C(\C)c3ccc(Cl)s3)nnn2-c2nonc2N)c1 | 56* | -1 | -2 | 2 | -2 | 27
CC(=O)c1ccc(NC(=O)c2ccc3nc(-c4ccco4)c(-c4ccco4)nc3c2)cc1 | 1 | 5 | 1 | -10 | 5 | 0
O=C1c2ccccc2C(=O)c2c(Nc3ccc(CCO)cc3)ccc(O)c21 | -17 | 2 | 4 | -2 | 4 | -8
O=c1c2ccccc2cnn1-c1ccc2ccccc2c1 | 62* | 4 | 0 | -12 | -2 | 29
Cc1ccc(C(=O)N/C(=C\c2ccc(-c3ccccc3[N+](=O)[O-])o2)C(=O)NCCCN2CCOCC2)cc1 | 58* | 9 | 0 | -6 | 11 | 20
SMILES | HSF1 activator | HSP90 inh | MPTP inh | dFosB activator | Platelet DG rel | HSF1 inh
CCC(C)(C)C1CCc2[nH]nc(C(=O)NCc3ccccn3)c2C1 (stereo not drawn) | / | / | -1 | -4 | / | /
COc1ccc(S(=O)(=O)N2CCCC(C(=O)NCCC(C)C)C2)cc1 (stereo not drawn) | -16 | 4 | 0 | -5 | 3 | -5
C=CCn1c(=O)c2ccccc2n2c(SCC(=O)Nc3sc(C(=O)N(CC)CC)c(C)c3C(=O)OCC)nnc12 | 13 | -3 | 3 | 5 | 5 | 5
C/C(=N\NC(=O)c1ccco1)c1ccc(NC(=O)c2ccccc2)cc1 | 94* | -1 | -2 | -3 | 0 | 47
Cc1ccc(NC(=O)n2ncc3c(C)cccc32)c(C)c1 | 57* | -2 | -1 | -5 | 2 | 17
CC(=O)Nc1ccc(N=Nc2ccc(O)cc2)cc1 | 57* | 3 | 1 | -1 | 7 | 31
Cc1cc(S(=O)(=O)c2ccc([N+](=O)[O-])cn2)ccc1Br | 34 | / | 12 | 0 | -7 | 9
COc1ccc(N2CCN(C(=O)COC(=O)CNC(=O)c3cccc(OC(F)F)c3)CC2)cc1 | / | / | 0 | -5 | / | /
CC1=NNC(=O)C1C(c1ccccc1)C1C(=O)NN=C1C (stereo not drawn) | 128* | -2 | / | / | 3 | 84
